Reference: PubChem BioAssay
The source made the active and inactive calls.

What was measured:
[1] = tested on: XIP peptide (Xip251-270) binding; test: small-molecule binders of XIP peptide, primary screen, biochemical, small-molecule microarray, fluorescence 635/667 nm, 0.1 µg/mL protein (AID 1182); settings: fluorescent protein binding, 635 nm, higher = more signal, called active from +8 up or from −8 down
XIP peptide (Xip251-270) = test: small-molecule binders of XIP peptide, primary screen, biochemical, small-molecule microarray, fluorescence 635/667 nm, 0.5 µg/mL protein (AID 1183); settings: small-molecule microarray binding, fluorescence 635 nm; higher = more signal
[2] = Plasmodium falciparum growth inhibition, primary screen, strain 3D7, DAPI fluorescence, 100 nL (AID 1184);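 also: parasites grown inside human red blood cells in medium with human serum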; settings: P. falciparum 3D7 growth, 3 d, higher = more signal
[3] = target: Homeobox protein Hox-A13 (Mus musculus) (UniProt Q62424); test: inhibitors of HoxA13-DNA binding, primary screen, biochemical, fluorescence polarization, labeled oligonucleotide (AID 1185); settings: 15 min, higher = more signal, called active from +8 up or from −8 down
Chain of Homeobox protein Hox-A13 (Mus musculus) (Q62424 whole entry, looked up): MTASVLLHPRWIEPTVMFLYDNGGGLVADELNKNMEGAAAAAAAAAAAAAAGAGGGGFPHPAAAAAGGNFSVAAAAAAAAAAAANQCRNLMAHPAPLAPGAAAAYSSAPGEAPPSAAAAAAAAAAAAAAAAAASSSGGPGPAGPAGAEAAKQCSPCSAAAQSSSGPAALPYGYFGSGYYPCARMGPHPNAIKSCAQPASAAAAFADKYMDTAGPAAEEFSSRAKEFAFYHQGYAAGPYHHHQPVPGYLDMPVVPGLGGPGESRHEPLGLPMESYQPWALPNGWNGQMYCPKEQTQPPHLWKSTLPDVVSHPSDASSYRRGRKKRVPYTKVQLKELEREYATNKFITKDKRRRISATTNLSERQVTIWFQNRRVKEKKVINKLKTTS

SMILES	composite z-score [1]	composite z-score (XIP peptide (Xip251-270))	z-score [2]	z-score [3]
CC(C)=NOC[C@@H](O)[C@H]1O[C@@H]2OC(C)(C)O[C@@H]2[C@H]1O	0.524 (inactive)	-0.122	0.292	0.483 (inactive)
CCOC(=O)[C@H](Cc1ccccc1)NC(=O)CCC1CC(OC(=O)NCc2cccc3ccccc23)CC2(CCCC(COC(=O)NCCc3ccc(Cl)cc3)O2)O1 (some centres not stated)	0.351 (inactive)	0.568	-1.93	-5.98 (inactive)
COC(=O)[C@@H]1CC[C@H](C)[C@@H](c2ccc(C)cc2)N1C(=O)c1ccc(C=NOC[C@H]2O[C@H](c3ccccc3)C=C[C@@H]2Oc2ccc(OC)cc2)cc1	0.176 (inactive)	0.313	-1.14	-0.0628 (inactive)
COC(=O)CC=C[C@@H](C)[C@@H](C=NOC(C)CN1CCCCc2nc(C)c(C)cc21)OC (some centres not stated)	0.771 (inactive)	0.444	1	-4.37 (inactive)
COC(=O)[C@@H]1CC[C@H](C)[C@@H](c2ccc(Br)cc2)N1C[C@H](O)CN=[N+]=[N-]	1.12 (inactive)	-0.135	-0.637	-2.93 (inactive)
O=C1C[C@@H](O)[C@@H](O)[C@@H]2[C@@H]3C(=O)N(Cc4ccccc4)C(=O)[C@@H]3CC[C@H]12	-0.317 (inactive)	0.502	-0.331	-1.12 (inactive)
C[C@@H]1CC[C@H]2C(=O)O[C@@H](COc3ccc(C(C)(C)C)cc3)CN2[C@H]1c1ccc(Br)cc1	-0.382 (inactive)	0.619	0.907	0.503 (inactive)
O=C1[C@H]2[C@H]3[C@H](O)[C@H](O)CC(=NOC[C@@H](O)COCc4ccco4)[C@@H]3CC[C@H]2C(=O)N1c1cccc(Oc2ccccc2)c1	0.2 (inactive)	-0.344	0.48	-5.57 (inactive)
